For assay [1], the target named is Lysosomal acid glucosylceramidase (Homo sapiens) (UniProt P04062). Description: Glucocerebrosidase-p2 (AID 348; in the data active = potency below about 10 µM; also: potency is read from the fitted curve at half-maximal effect). Particulars: purified GBA, blue fluorogenic substrate, 40 min. The essentials: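 Compounds titrated from 0.6 nM upwards against 0.2 nM enzyme in pH 5.9 citric acid/KH2PO4, taurocholate, tween-20; blue fluorogenic substrate 80 uM, 40 min room temperature, stopped and read Ex 365/Em 440 for AC50.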
Lysosomal acid glucosylceramidase (Homo sapiens), sequence (P04062 whole entry, looked up): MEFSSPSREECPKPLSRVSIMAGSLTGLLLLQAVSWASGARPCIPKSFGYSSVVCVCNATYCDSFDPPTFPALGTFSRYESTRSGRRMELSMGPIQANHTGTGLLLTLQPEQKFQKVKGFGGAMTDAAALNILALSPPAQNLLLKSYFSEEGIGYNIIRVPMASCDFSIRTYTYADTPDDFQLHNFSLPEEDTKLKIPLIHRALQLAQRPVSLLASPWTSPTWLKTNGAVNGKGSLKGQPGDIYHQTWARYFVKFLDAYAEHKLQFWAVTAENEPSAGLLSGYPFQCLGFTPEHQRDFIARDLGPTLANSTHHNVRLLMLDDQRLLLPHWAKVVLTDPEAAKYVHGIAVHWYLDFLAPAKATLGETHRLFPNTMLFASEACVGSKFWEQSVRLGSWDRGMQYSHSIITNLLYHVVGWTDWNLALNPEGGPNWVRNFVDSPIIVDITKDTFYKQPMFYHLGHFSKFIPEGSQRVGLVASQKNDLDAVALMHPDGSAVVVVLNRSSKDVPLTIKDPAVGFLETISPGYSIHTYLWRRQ

Assay [2] in a line: AP1 Signaling Pathway (AID 357; active = well fitted curve in either direction with a large enough effect, not every such curve was filed as active;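 also: ME-180 reporter cells stimulated with EGF at its EC50 level; % is scaled to controls: 0 for no effect and ±100 for the full control effect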). Particulars: ME-180 AP-1-bla reporter, EGF-induced, beta-lactamase ratio, 5 h; at 7.69 µM (top of the series) unless noted. Summed up:
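Read-out was the 460nm/530nm emission ratio (excitation 405nm) after CCF4 loading for 2.5 hours at room temperature. Cells carried an AP-1-driven beta-lactamase reporter, were stimulated with EC50 EGF plus compound for 5 hours, and AC50 values came from titrations.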

Assay [3] addresses Cytochrome P450 1A2 (Homo sapiens) (UniProt P05177). Description: p450-cyp1a2 (AID 410; calls by dose curve; also: potency is read from the fitted curve at half-maximal effect). Summed up:
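Luminescent readout of luciferin formed from Luciferin-ME by human CYP1A2; data normalized against complete inhibition by 57 uM furafylline. Enzyme 20nM, substrate 100uM at Km, 100mM KPO4 buffer, 60 min reaction at room temperature.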

Assay [4] in a line: NFAT Signaling Pathway (AID 444; active = well fitted curve in either direction with a large enough effect, not every such curve was filed as active;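 also: carbachol stimulus at about its EC50 of 1 µM final; % is scaled to controls: 0 for no effect and ±100 for the full control effect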). Particulars: Jurkat NFAT-bla M1, carbachol, beta-lactamase ratio, 5 h; at 7.69 µM (top of the series) unless noted. The essentials: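 Read-out: CCF4 FRET ratio (460 nm/530 nm) after 1 h RT dye loading, used for %activity and AC50 from titration series. Cells: Jurkat NFAT-β-lactamase/M1 line, treated with compound plus 1 uM carbachol for 5 h, 37 °C.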

Assay [5] is described as follows: Stat Signaling Pathway (AID 446; active = well fitted curve in either direction with a large enough effect, not every such curve was filed as active;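 also: ME-180 cervical cancer cells given 40 pM IL-6 alongside compound; SIE-controlled beta-lactamase reporter measured as 460/530 nm FRET emission ratio; % is scaled to controls: 0 for no effect and ±100 for the full control effect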). Particulars: ME-180 (cervical carcinoma) SIE beta-lactamase reporter, IL-6 stimulated, 5 h; at 7.69 µM (top of the series) unless noted. Summed up:
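ME-180 cells carrying a SIE-driven beta-lactamase reporter are stimulated with 40 pM IL-6 for 5 h at 37C in the presence of compound. The 460/530 nm FRET substrate ratio is read after 2.5 h at RT. Data are normalised to 300 pM IL-6 and to 125 nM JAK inhibitor controls.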

Assay [6] has as its target Glucocorticoid receptor (Homo sapiens) (UniProt P04150). Nature of the assay: GR-EFC Redistribution (AID 451; calls by dose curve; also: potency is read from the fitted curve at half-maximal effect). Particulars: CHO-K1 GR-EFC translocation, beta-gal luminescence, 2 h. The essentials: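 Translocation of GR-ED fusion to nuclear EA restores b-gal, read by luminescence after 1 h room-temperature detection. Engineered CHO-K1 biosensor cells, 1,000/well, exposed 2 h at 37 C to titrations up to 46 uM final.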

The target of assay [7] is Cytochrome P450 3A4 (Homo sapiens) (UniProt P08684). Description: qHTS Assay for Activators of Cytochrome P450 3A4 (AID 885). Also: nearly all actives have a fitted effect of over 65% in size. Summed up: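 Human CYP3A4 (20 nM) with Luciferin-PPXE at 25 uM (its KM) in 200 mM KPO4; 10 min compound preincubation, then NADPH regeneration and 60 min reaction at RT. Luciferin read by luminescence; normalized to 57 uM ketoconazole full inhibition.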
Cytochrome P450 3A4 (Homo sapiens), sequence (P08684 whole entry, looked up): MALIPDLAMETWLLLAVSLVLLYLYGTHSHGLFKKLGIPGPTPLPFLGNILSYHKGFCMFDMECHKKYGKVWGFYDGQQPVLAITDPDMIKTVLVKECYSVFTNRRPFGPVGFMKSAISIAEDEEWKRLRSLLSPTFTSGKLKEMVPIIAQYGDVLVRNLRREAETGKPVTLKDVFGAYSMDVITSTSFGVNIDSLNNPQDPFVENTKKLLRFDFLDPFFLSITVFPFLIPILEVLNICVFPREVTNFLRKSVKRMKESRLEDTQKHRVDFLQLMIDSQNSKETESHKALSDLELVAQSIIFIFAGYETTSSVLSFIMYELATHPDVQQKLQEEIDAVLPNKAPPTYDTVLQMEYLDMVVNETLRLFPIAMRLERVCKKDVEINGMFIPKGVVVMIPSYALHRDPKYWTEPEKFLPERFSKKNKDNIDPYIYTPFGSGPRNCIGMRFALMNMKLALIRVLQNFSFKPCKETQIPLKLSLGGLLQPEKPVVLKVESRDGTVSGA
On the technique in general: In qHTS, concentration-response curves come from the screen itself.

Assay [8] can be described thus: Primary qHTS for small molecule stabilizers of the endoplasmic reticulum resident proteome: Secreted ER Calcium Modulated Protein (SERCaMP) assay (AID 1508630). Also: % is scaled to controls: 0 for no effect and ±100 for the full control effect. The essentials:
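GLuc-SERCaMP-expressing SH-SY5Y cells, pretreated 16 h with compound, are challenged with thapsigargin to empty ER calcium stores; after 4 h, coelenterazine is added directly to the medium and luminescence is imaged.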

Assay [9] has as its target Rap guanine nucleotide exchange factor 3 (Homo sapiens) (UniProt O95398). Description: Confirmatory qHTS for antagonist of cAMP-regulated guanine nucleotide exchange factor 3 (EPAC1) (AID 1645880). Also: nearly all actives have a fitted effect of over 55% in size. Also: potency is read from the fitted curve at half-maximal effect.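 As to activity, negative = inhibition: plate controls were DMSO only for no effect and full effect of the ATA control for full effect.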 The essentials:
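Nucleotide exchange uses 100 nM EPAC1, 250 nM RAP1B-BODIPY-GDP and 50 uM GDP, with compounds in a concentration-titration series. After 5 min at room temperature, fluorescence (480 nm ex/540 nm em) is read every 5 min for 30 min. Data are normalized to control ATA and DMSO.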

Assay [10] has the same target. Nature of the assay: Confirmatory qHTS for agonist of cAMP-regulated guanine nucleotide exchange factor 3 (EPAC1) (AID 1645881).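 Also: EPAC1 catalysed release of BODIPY-GDP from Rap1B seen as fluorescence loss; 100% = effect of cAMP agonist control; nearly all actives have a fitted effect of over 75% in size.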
Assay [11] concerns the target Rap guanine nucleotide exchange factor 4 (Homo sapiens) (UniProt Q8WZA2). Description: Confirmatory qHTS for agonist of cAMP-regulated guanine nucleotide exchange factor 4 (EPAC2) (AID 1645884).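 Also: nucleotide exchange releases bodipy-GDP from Rap1 and this lowers its fluorescence; % is scaled to controls: 0 for no effect and ±100 for the full control effect; nearly all actives have a fitted effect of over 65% in size.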
Assay [12] has the same target. Nature of the assay: Confirmatory qHTS for antagonist of cAMP-regulated guanine nucleotide exchange factor 4 (EPAC2) (AID 1645885). Also: % is scaled to controls: 0 for no effect and ±100 for the full control effect; nearly all actives have a fitted effect of over 25% in size.
In assay [13] the target is Glucocorticoid receptor (Homo sapiens) (UniProt P04150). Nature of the assay: GR-GFP Redistribution (AID 450;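 active = compounds whose dose series gives a full or clear partial fitted curve of increased nuclear translocation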; also: potency is read from the fitted curve at half-maximal effect). Particulars: U2OS GR-GFP nuclear translocation, laser cytometry, 2 h.
Glucocorticoid receptor (Homo sapiens), sequence (P04150 whole entry, looked up, the tested form may be a part): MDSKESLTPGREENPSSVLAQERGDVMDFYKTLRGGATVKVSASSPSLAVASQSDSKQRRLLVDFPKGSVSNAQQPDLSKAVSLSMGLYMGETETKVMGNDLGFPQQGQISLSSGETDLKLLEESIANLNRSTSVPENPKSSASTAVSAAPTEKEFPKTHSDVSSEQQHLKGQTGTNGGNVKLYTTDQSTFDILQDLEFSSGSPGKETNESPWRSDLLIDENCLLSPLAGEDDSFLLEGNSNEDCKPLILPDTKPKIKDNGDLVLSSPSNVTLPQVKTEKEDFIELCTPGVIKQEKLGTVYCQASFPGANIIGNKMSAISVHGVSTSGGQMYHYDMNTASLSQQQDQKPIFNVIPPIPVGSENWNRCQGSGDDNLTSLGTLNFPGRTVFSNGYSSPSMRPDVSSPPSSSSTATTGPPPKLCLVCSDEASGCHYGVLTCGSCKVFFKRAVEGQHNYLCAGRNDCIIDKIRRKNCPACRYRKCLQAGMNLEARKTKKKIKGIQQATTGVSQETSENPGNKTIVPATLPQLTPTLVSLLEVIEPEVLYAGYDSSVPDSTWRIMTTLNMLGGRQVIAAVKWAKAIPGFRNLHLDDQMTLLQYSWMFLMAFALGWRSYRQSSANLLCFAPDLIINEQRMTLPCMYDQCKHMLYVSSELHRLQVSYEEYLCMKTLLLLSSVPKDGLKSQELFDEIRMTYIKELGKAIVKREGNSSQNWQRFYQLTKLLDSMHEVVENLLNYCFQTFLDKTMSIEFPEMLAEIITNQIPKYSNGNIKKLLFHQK
The target in assay [14] is Mitogen-activated protein kinase 10 (Mus musculus) (UniProt Q61831). Description: JNK3 AlphaScreen Assay (AID 530; active = well fitted curve in either direction with a large enough effect, not every such curve was filed as active). Summed up: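 Compound titrations were preincubated 15 minutes at room temperature with substrate, antibody and pre-activated JNK3-containing HepG2 lysate. Reactions were started with 10 uM ATP and stopped with EDTA-containing bead buffer for AlphaScreen detection.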
In general terms: In Alpha technology, singlet oxygen from a donor bead excites a nearby acceptor bead.

Assay [15] has as its target 3',5'-cyclic-AMP phosphodiesterase 4B (Homo sapiens) (UniProt Q07343). Description: qHTS Assay for Inhibitors of PDE-IV (AID 607; active = well fitted activation curve with a large enough effect in the main read-out, with a control signal flat, not every such curve was filed as active; also: % of control where 0% means no effect). The essentials:
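HEK293 ACTOne cells with CNG channel (1000/well), endogenous PDE4; membrane potential dye, compounds up to 22.9 uM final. Fluorescence Ex 535/Em 590; RO 20-1724 (100 uM final) as reference.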

Assay [16] addresses Cytochrome P450 3A4 (Homo sapiens) (UniProt P08684). Nature of the assay: qHTS Assay for Inhibitors and Substrates of Cytochrome P450 3A4 (AID 884). Also: nearly all actives have a fitted effect of over 50% in size. Also: potency is read from the fitted curve at half-maximal effect. The essentials:
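20 nM human CYP3A4 with 25 uM Luciferin-PPXE (at KM) in 200 mM KPO4, preincubated 10 min with compound; NADPH regeneration started a 60 min RT reaction. Luciferin detected by luminescence, normalized to 57 uM ketoconazole as full inhibition.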

Assay [17] has as its target Dual specificity protein kinase CLK4 (Homo sapiens) (UniProt Q9HAZ1). Nature of the assay: qHTS Assay for Inhibitors of CDC-like Kinase 4 (ADP-FP Assay) (AID 1795). Also: % is scaled to controls: 0 for no effect and ±100 for the full control effect; nearly all actives have a fitted effect of over 60% in size. The essentials: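 Recombinant human Clk4 (6.25 nM) phosphorylated RS repeat peptide (100 uM) with 1 uM ATP in Tris pH 7.5/MgCl2/EGTA/DTT/Triton buffer for one hour. ADP was quantified by Transcreener competitive fluorescence polarization against an ADP calibration curve.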

The target in assay [18] is Ubiquitin carboxyl-terminal hydrolase 1 (Homo sapiens) (UniProt O94782). Description: Inhibitors of USP1/UAF1: Pilot qHTS (AID 504865).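 Also: rhodamine fluorescence freed from ubiquitin-rhodamine substrate followed over time; top concentration of the series differs between compounds; % is scaled to controls: 0 for no effect and ±100 for the full control effect; nearly all actives have a fitted effect of over 35% in size.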 The essentials: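 USP1/UAF1 complex (1nM) preincubated with compound 15 min at room temperature, then Ub-Rho substrate (150nM final) added. Fluorescence read kinetically at 480/540 nm, 6 reads every 60 seconds. Buffer: 50mM HEPES pH 7.8, 0.5mM EDTA, 0.1 mg/ml BSA, 1mM TCEP, 0.01% Tween-20.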

9 compounds from PubChem BioAssay (NCATS) can be followed below.

SMILES strings stand for the structures. Unmarked numbers belong to inactive results. Inconclusive results are not listed. The source made the active and inactive calls. Unless noted, calls follow the shape of the dose curve; as a rule, active = well fitted curve in the direction sought with a large enough effect; inconclusive = small, poorly fitted or top-dose-only effect, or another doubt; inactive = no such curve, though single readings can be large; an effect the other way counts as inactive or inconclusive.

Cytochrome P450 1A2 (Homo sapiens), sequence (P05177 whole entry, looked up): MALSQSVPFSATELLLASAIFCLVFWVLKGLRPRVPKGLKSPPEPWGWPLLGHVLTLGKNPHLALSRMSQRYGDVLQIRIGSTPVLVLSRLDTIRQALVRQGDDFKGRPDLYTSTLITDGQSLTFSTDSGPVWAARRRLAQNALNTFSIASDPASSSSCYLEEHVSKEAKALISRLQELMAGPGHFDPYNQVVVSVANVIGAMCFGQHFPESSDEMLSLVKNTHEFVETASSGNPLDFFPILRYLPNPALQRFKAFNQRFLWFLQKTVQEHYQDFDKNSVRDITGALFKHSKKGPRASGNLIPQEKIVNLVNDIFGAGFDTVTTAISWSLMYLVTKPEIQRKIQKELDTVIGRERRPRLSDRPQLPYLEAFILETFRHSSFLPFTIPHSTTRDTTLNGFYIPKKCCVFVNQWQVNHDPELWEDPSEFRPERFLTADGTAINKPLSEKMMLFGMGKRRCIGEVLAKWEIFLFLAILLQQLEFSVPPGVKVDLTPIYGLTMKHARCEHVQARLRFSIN
3',5'-cyclic-AMP phosphodiesterase 4B (Homo sapiens), sequence (Q07343 whole entry, looked up): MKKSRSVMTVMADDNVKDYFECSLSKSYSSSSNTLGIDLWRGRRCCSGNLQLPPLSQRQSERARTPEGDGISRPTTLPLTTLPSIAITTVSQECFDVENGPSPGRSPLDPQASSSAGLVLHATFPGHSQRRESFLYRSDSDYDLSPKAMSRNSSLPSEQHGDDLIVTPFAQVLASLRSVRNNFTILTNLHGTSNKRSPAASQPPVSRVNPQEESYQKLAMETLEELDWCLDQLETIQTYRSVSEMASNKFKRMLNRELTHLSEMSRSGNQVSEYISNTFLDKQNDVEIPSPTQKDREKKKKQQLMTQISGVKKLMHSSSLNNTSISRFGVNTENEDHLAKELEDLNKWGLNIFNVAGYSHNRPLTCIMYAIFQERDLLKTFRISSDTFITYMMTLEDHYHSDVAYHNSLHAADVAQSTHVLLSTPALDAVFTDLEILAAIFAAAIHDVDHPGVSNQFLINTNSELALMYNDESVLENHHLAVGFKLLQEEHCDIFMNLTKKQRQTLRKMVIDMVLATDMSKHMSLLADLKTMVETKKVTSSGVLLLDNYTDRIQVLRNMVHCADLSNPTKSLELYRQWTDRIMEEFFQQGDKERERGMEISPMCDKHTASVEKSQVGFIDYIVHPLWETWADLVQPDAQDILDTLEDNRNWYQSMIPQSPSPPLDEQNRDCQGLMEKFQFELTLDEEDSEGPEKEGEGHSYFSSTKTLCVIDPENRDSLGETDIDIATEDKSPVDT
Rap guanine nucleotide exchange factor 4 (Homo sapiens), sequence (Q8WZA2 whole entry, looked up): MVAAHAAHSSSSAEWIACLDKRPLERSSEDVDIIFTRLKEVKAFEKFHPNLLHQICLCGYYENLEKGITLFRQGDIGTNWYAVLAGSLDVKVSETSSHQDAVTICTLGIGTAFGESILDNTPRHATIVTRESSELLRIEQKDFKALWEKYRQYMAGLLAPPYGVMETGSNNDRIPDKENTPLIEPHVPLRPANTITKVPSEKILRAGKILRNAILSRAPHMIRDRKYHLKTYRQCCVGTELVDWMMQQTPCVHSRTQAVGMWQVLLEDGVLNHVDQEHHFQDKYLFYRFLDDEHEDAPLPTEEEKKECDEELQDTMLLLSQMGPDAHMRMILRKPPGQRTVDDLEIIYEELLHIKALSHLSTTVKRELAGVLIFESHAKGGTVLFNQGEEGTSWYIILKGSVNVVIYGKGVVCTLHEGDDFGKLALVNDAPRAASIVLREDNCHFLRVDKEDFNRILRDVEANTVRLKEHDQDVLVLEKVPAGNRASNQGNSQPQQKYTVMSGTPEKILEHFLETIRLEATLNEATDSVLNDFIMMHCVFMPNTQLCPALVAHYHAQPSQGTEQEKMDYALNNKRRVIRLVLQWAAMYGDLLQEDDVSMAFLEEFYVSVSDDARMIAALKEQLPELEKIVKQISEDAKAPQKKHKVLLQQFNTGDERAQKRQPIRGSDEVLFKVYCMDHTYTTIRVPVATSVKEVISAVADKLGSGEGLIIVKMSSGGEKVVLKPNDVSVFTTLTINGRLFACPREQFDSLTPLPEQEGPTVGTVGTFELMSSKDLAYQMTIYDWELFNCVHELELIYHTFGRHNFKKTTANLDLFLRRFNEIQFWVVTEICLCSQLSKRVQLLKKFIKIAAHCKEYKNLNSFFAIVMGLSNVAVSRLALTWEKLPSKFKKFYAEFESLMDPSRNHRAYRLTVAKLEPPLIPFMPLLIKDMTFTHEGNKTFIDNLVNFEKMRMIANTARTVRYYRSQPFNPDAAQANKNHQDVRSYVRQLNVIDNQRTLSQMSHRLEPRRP
Rap guanine nucleotide exchange factor 3 (Homo sapiens), sequence (O95398 whole entry, looked up): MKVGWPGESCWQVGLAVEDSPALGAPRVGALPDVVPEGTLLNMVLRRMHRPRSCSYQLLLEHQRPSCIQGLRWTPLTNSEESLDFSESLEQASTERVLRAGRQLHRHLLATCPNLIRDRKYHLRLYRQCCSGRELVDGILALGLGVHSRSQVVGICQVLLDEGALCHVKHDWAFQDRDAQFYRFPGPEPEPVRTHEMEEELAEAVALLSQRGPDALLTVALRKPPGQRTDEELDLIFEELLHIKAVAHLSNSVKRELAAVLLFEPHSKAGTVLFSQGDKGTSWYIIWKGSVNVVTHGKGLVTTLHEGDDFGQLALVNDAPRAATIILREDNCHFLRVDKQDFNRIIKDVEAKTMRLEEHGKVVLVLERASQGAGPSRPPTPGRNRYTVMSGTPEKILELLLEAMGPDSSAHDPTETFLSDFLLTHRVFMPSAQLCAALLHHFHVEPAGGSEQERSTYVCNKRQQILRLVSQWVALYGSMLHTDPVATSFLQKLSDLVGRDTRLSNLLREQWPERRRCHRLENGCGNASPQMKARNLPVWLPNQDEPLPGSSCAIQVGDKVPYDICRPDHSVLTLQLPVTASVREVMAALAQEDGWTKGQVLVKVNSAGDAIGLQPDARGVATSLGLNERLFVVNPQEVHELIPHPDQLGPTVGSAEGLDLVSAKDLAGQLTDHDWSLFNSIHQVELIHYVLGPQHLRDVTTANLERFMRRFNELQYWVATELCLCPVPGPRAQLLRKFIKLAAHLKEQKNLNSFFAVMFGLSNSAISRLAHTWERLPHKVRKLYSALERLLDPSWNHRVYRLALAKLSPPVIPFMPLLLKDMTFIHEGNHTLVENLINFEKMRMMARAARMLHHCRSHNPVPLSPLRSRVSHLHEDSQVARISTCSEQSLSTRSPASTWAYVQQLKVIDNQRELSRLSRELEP

For `Cn1cccc1C(=O)N1CCC2(CCCN(c3cccc(-c4ccccc4)c3)C2)CC1`, the Potency is over 11.4 µM in [1], 15.8 µM (active) in assay [3] and over 46 µM in assay [6]. Further, the results for the activity change, negative = inhibition in assay [2] and in [4] were 7.29% and -13.3%, respectively. In addition, in assay [5], the activity, negative = inhibition was 2.34%. Also, the Potency entry in assay [7], in assay [9], in [10], in [11] and in assay [12] was “inactive” throughout. Moreover, the result in assay [8] was inactive.

Take `COC(=O)C1=C(C)NC(C)=C(C(=O)OCCSc2ccccc2)[C@@H]1C`: the Potency is 0.794 µM (active) in assay [3], over 46 µM in [13] and over 46 µM in assay [6]. The Potency entry in assay [7], in assay [9] and in [10] was “inactive” in each case. Also, the outcome in [8] was inactive.

For the compound `C=CC(C)(C)c1c2c(c(O)c3c(=O)c4ccc(O)c(O)c4oc13)C=CC(C)(C)O2`, the result in assay [8] was inactive. Also, the Potency entry in assay [10] and in assay [11] was “inactive” throughout.

Consider `COc1ccc(Oc2ncc3ncc(=O)n(Cc4ccc(F)cc4)c3n2)cc1`, for which the Potency is over 11.4 µM in assay [1], over 9.22 µM in assay [13] and over 46 µM in assay [6]. Moreover, the results for the activity change, negative = inhibition in [2] and in assay [4] were -18.4% and -10.2%, respectively. The activity, negative = inhibition in [5] is -0.377%. Further, the Potency result in assay [14], in [9] and in [10] was “inactive” throughout. In assay [8], the result was inactive.

Regarding `Cn1cccc1C(=O)N1CCC2(CC1)CN(c1cccc(-c3ccccc3)c1)C2`, the Potency in assay [1] was over 11.4 µM; in assay [3], 25.1 µM (active); in assay [6], over 46 µM. In addition, the activity change, negative = inhibition is -14% in assay [2] and -2.77% in assay [4]. Moreover, in [5], the activity, negative = inhibition is -13.7%. The Potency result in [15], in assay [16], in assay [9], in [10] and in assay [11] was “inactive” in each case. In [8], the outcome was inactive.

With `O=c1c(-c2ccc(F)c(F)c2)nc2cncnc2n1Cc1ccccc1Cl`, the Potency in assay [1] is over 11.4 µM; in assay [3] it was 5.01 µM (active); in assay [13], over 9.22 µM. The activity change, negative = inhibition was 4.57% in [2] and -7.38% in assay [4]. For the same compound, the activity, negative = inhibition in assay [5] was 9.03%. For the same compound, the Potency result in assay [14], in assay [7], in assay [9], in assay [10] and in assay [11] was “inactive” each time. In assay [8], the outcome was inactive.

As to `COc1ccc(C(=O)N2CCC3(CCCN(c4cccc(-c5ccccc5)c4)C3)CC2)cc1`, the Potency was over 11.4 µM in assay [1] and over 46 µM in [6]. In assay [2], the activity change, negative = inhibition was 11.7%. Besides, in [5], the activity, negative = inhibition is 1.07%. Further, the Potency result in [14], in assay [15], in assay [9] and in assay [12] was “inactive” throughout. For the same compound, the outcome in assay [8] was inactive.

Consider `CCCCCc1c2c(cc(O)c1C(=O)O)OC(=O)c1cc(C(=O)CCCC)c(OC)cc1O2`, for which, in assay [8], the result was inactive. Also, in assay [9], the Potency was 42.6 µM (active). The Potency result in assay [10] and in assay [11] was “inactive” throughout.

In the case of `COc1ccc(CNc2nc(-c3ccc4c(c3)OCO4)nc3ccccc23)c(OC)c1`, the Potency in [1] is over 11.4 µM; in [3], 3.98 µM (active); in assay [13], over 46 µM; in assay [6], over 46 µM; in assay [16] it was 1.26 µM (active). Further, in [2], the activity change, negative = inhibition was 0.828%. Also, the activity, negative = inhibition in assay [5] was 2.14%. Besides, the Potency entry in [14], in assay [15], in assay [7], in assay [17], in assay [18] and in assay [10] was “inactive” throughout. Moreover, the Potency entry in assay [11] and in [12] was “inactive” throughout. Moreover, the outcome in assay [8] was inactive.
